# Results as given in PubChem BioAssay (Tox21).
# “And” between values parts separate entries of the source, which are not always exact repeats. Identical values can stand only once. Records with an inconclusive call do not appear. Entries that show only a call come without a potency. The source holds several records for some structures; these can differ, active in one and inactive in another. The source made the active and inactive calls. Unless noted, calls follow the shape of the full dose curve.
# What was measured:
# [1] = Nuclear factor erythroid 2-related factor 2/antioxidant responsive element (Nrf2/ARE) small molecule agonists: qHTS cell viability counter screen in human keratinocytes (AID 1919968; active = well fitted curve in the direction sought with a large enough effect in the repeat runs; an effect the other way counts as inactive or inconclusive; also: nearly all actives have a fitted effect of over 55% in size; also: potency is read from the fitted curve at half-maximal effect)
# Procedure, shortened: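 KeratinoSens HaCaT cells, 1,500/well, preincubated 5 h, then exposed to compounds in DMSO for 23 h at 37 C/5% CO2. Viability read as CellTiter-Fluor fluorescence after 1 h, in the same wells as the ARE-luciferase read.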
# [2] = Nuclear factor erythroid 2-related factor 2/antioxidant responsive element (Nrf2/ARE) small molecule agonists: luciferase reporter gene qHTS assay in human keratinocytes (AID 1919969); also: nearly all actives have a fitted effect of over 35% in size; also: potency is read from the fitted curve at half-maximal effect
# [3] = target: KiSS-1 receptor (Homo sapiens) (UniProt Q969F8); assay: Human kisspeptin (KISS1R) small molecule agonists, calcium flux assay in KISS1R-HEK293 cells (AID 1920064; active = well fitted curve in the direction sought with a large enough effect in the repeat runs; an effect the other way counts as inactive or inconclusive)
# Procedure, shortened: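 HEK293 cells stably expressing human KISS1R were loaded with calcium dye for 1 h at 37 C, then given compound; fluorescence (Ex/Em 480/540) was read kinetically for 3 min. Fifteen concentrations, triplicate.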
# [4] = G protein-coupled receptor (GPCR) small molecule agonists, calcium flux assay: HEK293 wild type cell line counter screen (AID 1920065)
# Procedure, shortened: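 Wild-type HEK293 cells plated 18 h, loaded with calcium dye 1 h at 37 C, then compounds added in agonist mode (ATP as positive control). Kinetic fluorescence Ex/Em 480/540 recorded 3 min at 1 sec intervals; 15 concentrations, triplicate.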
# [5] = p53 small molecule agonists, cell-based qHTS assay with human liver microsomes (AID 1963577);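 also: p53 response element beta-lactamase reporter cells with liver microsomes plus NADPH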
# Procedure, shortened: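 With metabolic activation: human liver microsomes (0.5 mg/mL final) plus NADPH (0.5 mg/mL final) added alongside compounds to p53RE-bla cells; 16 h 37 C exposure; beta-lactamase read by LiveBLAzer fluorescence.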
# [6] = p53 small molecule agonists, cell-based qHTS assay with rat liver microsomes (AID 1963578)
# Procedure, shortened: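 Metabolic activation by rat liver microsomes and NADPH, each 0.5 mg/mL final, added right after compounds to p53RE-bla reporter cells (4,000/well, plated 5 h earlier). 16 h at 37 C, then LiveBLAzer substrate for 2 h at room temperature in the dark; fluorescence read-out.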
# [7] = p53 small molecule agonists, cell-based qHTS assay with human liver microsomes: qHTS cell viability counter screen (AID 1963579); also: nearly all actives have a fitted effect of over 45% in size; also: potency is read from the fitted curve at half-maximal effect
# Procedure, shortened: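 Metabolic activation used human liver microsomes and NADPH, both 0.5 mg/mL final, over 16 hours at 37 C on p53RE-bla cells (4,000/well). Cytotoxicity measured by CellTiter-Glo luminescence, 30 min at room temperature.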
# [8] = p53 small molecule agonists, cell-based qHTS assay with rat liver microsomes: qHTS cell viability counter screen (AID 1963580); also: nearly all actives have a fitted effect of over 45% in size; also: potency is read from the fitted curve at half-maximal effect
# Procedure, shortened: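 HCT-116 p53RE-bla, 4,000 cells/well, 5 h pre-incubation; cpd + rat liver microsomes 0.5 mg/mL + NADPH 0.5 mg/mL (final); 16 h, 37 C; CellTiter-Glo, 30 min RT; luminescence.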
# [9] = p53 small molecule agonists, cell-based qHTS assay: qHTS cell viability counter screen (AID 1963581); also: nearly all actives have a fitted effect of over 45% in size; also: potency is read from the fitted curve at half-maximal effect
# Procedure, shortened: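 p53RE-bla HCT-116 cells, compounds added 5 h after plating and incubated 16 h at 37 C. Cytotoxicity measured in the same wells as intracellular ATP by CellTiter-Glo luminescence after 30 min at room temperature.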
# [10] = p53 small molecule agonists, cell-based qHTS assay (AID 1963582; active = well fitted activation curve with a large enough effect in the signal ratio in the repeat runs, not every such curve was filed as active; the % refers to the signal ratio)
# Procedure, shortened: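 p53RE-bla reporter cells, compounds added in DMSO after 5 h plating, incubated 16 h at 37 C. Beta-lactamase read via 2 h room-temperature LiveBLAzer B/G FRET substrate, fluorescence intensity.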
# [11] = target: 5-hydroxytryptamine receptor 2A (Homo sapiens) (UniProt P28223); assay: 5-hydroxytryptamine receptor 2A (HTR2A) small molecule antagonists, cell-based qHTS assay (AID 1963586); also: nearly all actives have a fitted effect of over 45% in size
# Procedure, shortened: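 Antagonist-mode intracellular calcium assay: DOI (4 nM) added after 5 min compound pre-incubation at room temperature to dye-loaded HTR2A-CHO cells. Fluorescence followed for 3 min, sampled every second.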
# [12] = target: 5-hydroxytryptamine receptor 2A (Homo sapiens) (UniProt P28223); assay: 5-hydroxytryptamine receptor 2A (HTR2A) small molecule agonists, cell-based qHTS assay (AID 1963587); also: nearly all actives have a fitted effect of over 30% in size; also: potency is read from the fitted curve at half-maximal effect
# Procedure, shortened: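 Kinetic calcium-flux fluorescence (2 min, 1 sec intervals) after compound addition in agonist mode. HTR2A-CHO cells were cultured 18 h, then dye-loaded 1 h at 37 C.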
# [13] = target: Muscarinic acetylcholine receptor M1 (Homo sapiens) (UniProt P11229); assay: Cholinergic receptor muscarinic 1 (CHRM1) small molecule antagonists, cell-based qHTS assay (AID 1963588); also: nearly all actives have a fitted effect of over 40% in size; also: potency is read from the fitted curve at half-maximal effect
# Procedure, shortened: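 CHRM1-CHO calcium-flux assay, antagonist mode. Cells were seeded 18 h, dye-loaded 1 h at 37 C and given compound for 5 min at RT, then acetylcholine was added at 50nM. FDSS fluorescence was read 3 min; 15 concentrations, three runs.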
# [14] = target: Muscarinic acetylcholine receptor M1 (Homo sapiens) (UniProt P11229); assay: Cholinergic receptor muscarinic 1 (CHRM1) small molecule agonists, cell-based qHTS assay (AID 1963589); also: nearly all actives have a fitted effect of over 35% in size
# Procedure, shortened: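 CHO cells stably expressing human CHRM1 were loaded with calcium dye for 1 h at 37 C, then compound was added in agonist mode. Intracellular calcium fluorescence was followed kinetically at 1 s intervals. Fifteen concentrations were tested in three independent runs.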
# [15] = cAMP Responsive Elements (CRE) small molecule antagonists, cell-based qHTS assay (AID 1963591; active = well fitted inhibition curve with a large enough effect in the signal ratio in the repeat runs, not every such curve was filed as active; the % refers to the signal ratio)
# Procedure, shortened: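 CRE-bla HEK293T cells plated 18 h, then given compound plus NKH477 at 0.25 uM final for 3 h at 37C. Beta-lactamase reporter read with LiveBLAzer B/G FRET substrate after 2 h at room temperature.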
# [16] = target: Beta-2 adrenergic receptor (Homo sapiens) (UniProt P07550); assay: Adrenergic beta2 receptor (ADRB2) small molecule antagonists, cell-based qHTS assay (AID 1963592); also: series mostly up to about 92 µM; nearly all actives have a fitted effect of over 50% in size
# Procedure, shortened: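 Cells (CHO, stable ADRB2 overexpression) incubated 18-20hr at 37C; compounds added from DMSO; agonist mix (1nM isoproterenol, 100uM IBMX, 25uM Ro-20-1724) added; 0.5hr RT; d2-cAMP and anti-cAMP-cryptate added; 1hr RT; 665/615 nm read.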
# [17] = target: Beta-2 adrenergic receptor (Homo sapiens) (UniProt P07550); assay: Adrenergic beta2 receptor (ADRB2) small molecule agonists, cell-based qHTS assay (AID 1963593);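 also: CHO cells stably overexpressing human ADRB2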
# Procedure, shortened: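 CHO cells stably over-expressing ADRB2 were plated overnight at 37C, then dosed with compounds plus a stimulation mix containing 100uM IBMX and 25uM Ro-20-1724 for 0.5hr at room temperature. cAMP was measured by HTRF competition, 1hr.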
# [18] = target: D(2) dopamine receptor (Homo sapiens) (UniProt P14416); assay: Dopamine D2 receptor (DRD2) small molecule agonists, cell-based qHTS assay (AID 1963594); also: nearly all actives have a fitted effect of over 35% in size
# Procedure, shortened: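 cAMP accumulation in DRD2-HEK293 cells measured by HTRF after 1 h detection; compounds added 10 min before NKH477 (200nM […]) forskolin-analogue stimulation, 30 min at room temperature, with Ro20-1724 present at 0.1 mM final.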
# [19] = target: D(2) dopamine receptor (Homo sapiens) (UniProt P14416); assay: Dopamine D2 receptor (DRD2) small molecule antagonists, cell-based qHTS assay (AID 1963595; active = well fitted inhibition curve with a large enough effect in the signal ratio in the repeat runs, with a control signal flat; the % refers to the signal ratio; also: potency is read from the fitted curve at half-maximal effect)
# Procedure, shortened: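 Antagonist mode in DRD2-HEK293 cells: after compound addition with 0.1 mM Ro20-1724, cells received quinpirole (12 nM) and NKH477 (200 nM) for 30 min at room temperature; HTRF cAMP read after 1 h detection.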
# [20] = cAMP Responsive Elements (CRE) small molecule agonists, cell-based qHTS assay (AID 1963590)
# Procedure, shortened: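 CRE-bla HEK 293T cells, 2,000/well in DMEM with 10% dialyzed FBS and 25 mM HEPES, pre-incubated 18 h at 37 C, then exposed to compound 3 h at 37 C. Beta-lactamase reporter read with LiveBLAzer B/G FRET substrate after 2 h at room temperature.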
# Chain of D(2) dopamine receptor (Homo sapiens) (P14416 whole entry, looked up): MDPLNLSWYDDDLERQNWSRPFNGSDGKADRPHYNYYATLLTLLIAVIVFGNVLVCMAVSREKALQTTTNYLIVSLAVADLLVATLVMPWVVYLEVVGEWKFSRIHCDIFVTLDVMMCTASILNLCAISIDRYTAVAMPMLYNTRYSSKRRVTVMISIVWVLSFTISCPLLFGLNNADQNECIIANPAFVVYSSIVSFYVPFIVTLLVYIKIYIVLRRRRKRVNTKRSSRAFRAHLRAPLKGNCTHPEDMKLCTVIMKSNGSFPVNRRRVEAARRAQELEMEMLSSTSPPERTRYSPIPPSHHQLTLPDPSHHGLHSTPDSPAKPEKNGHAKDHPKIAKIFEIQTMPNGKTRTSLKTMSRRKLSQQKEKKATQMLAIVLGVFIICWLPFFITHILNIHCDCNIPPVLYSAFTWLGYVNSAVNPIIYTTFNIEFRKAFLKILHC
# Chain of 5-hydroxytryptamine receptor 2A (Homo sapiens) (P28223 whole entry, looked up): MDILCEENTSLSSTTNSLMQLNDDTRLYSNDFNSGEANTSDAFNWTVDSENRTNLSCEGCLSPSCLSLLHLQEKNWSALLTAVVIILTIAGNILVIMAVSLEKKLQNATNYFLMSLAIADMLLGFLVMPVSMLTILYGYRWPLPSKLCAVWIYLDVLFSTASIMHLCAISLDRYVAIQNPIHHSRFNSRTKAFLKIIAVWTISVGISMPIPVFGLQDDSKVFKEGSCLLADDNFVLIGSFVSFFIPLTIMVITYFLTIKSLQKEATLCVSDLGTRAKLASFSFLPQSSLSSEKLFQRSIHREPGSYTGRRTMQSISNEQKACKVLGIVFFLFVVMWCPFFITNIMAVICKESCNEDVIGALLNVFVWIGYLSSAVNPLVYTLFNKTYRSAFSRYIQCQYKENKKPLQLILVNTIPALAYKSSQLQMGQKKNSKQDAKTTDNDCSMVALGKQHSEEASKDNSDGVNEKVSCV
# Chain of KiSS-1 receptor (Homo sapiens) (Q969F8 whole entry, looked up): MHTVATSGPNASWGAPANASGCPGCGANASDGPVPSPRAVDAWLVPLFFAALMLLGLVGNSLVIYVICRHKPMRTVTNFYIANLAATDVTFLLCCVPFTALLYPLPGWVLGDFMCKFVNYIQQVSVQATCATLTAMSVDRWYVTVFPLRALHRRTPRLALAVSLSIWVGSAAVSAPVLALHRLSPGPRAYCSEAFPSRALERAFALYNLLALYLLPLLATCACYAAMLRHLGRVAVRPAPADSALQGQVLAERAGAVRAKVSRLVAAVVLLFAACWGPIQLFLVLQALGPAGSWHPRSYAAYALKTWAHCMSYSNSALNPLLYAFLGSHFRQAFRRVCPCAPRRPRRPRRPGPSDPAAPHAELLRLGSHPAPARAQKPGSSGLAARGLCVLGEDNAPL
# Chain of Muscarinic acetylcholine receptor M1 (Homo sapiens) (P11229 whole entry, looked up): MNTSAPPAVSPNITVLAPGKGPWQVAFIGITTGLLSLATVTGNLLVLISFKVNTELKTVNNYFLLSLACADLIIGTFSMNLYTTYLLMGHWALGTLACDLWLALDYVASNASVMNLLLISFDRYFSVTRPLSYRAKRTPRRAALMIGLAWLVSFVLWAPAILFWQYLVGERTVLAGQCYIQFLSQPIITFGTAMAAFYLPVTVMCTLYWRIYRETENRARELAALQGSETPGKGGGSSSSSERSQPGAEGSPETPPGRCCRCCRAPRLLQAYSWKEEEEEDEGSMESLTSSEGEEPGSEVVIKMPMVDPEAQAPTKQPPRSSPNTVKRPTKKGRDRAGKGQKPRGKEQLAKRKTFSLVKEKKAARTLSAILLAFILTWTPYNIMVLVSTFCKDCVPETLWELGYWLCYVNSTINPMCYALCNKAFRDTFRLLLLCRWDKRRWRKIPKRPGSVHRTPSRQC
# Chain of Beta-2 adrenergic receptor (Homo sapiens) (P07550 whole entry, looked up): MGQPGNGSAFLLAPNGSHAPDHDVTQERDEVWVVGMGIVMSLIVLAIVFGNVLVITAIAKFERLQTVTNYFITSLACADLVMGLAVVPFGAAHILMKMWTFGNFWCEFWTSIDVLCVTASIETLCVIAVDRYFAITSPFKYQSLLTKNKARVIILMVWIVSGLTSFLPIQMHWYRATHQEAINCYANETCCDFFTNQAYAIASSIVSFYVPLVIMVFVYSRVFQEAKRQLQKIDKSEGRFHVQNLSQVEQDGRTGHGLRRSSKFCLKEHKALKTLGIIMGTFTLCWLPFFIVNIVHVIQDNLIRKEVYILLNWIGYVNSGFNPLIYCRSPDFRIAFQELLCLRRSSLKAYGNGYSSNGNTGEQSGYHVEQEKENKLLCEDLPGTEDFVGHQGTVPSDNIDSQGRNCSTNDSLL
compound,measurement,setting,value
CC(C)=CCCC(C)O (stereo unspecified),Potency,[1],inactive
same,Potency,[2],inactive
same,Potency,[3],inactive
same,Potency,[4],inactive
same,Potency,[5],inactive
same,Potency,[6],inactive
same,Potency,[7],inactive
same,Potency,[8],inactive
same,Potency,[9],inactive
same,Potency,[10],inactive
same,Potency,[11],inactive
same,Potency,[12],inactive
same,Potency,[13],inactive
same,Potency,[14],inactive
same,Potency,[15],inactive
same,Potency,[16],inactive
same,Potency,[17],inactive
same,Potency,[18],inactive
same,Potency,[19],inactive
O=c1[nH][nH]c(=O)c2cc([N+](=O)[O-])ccc12,Potency,[1],inactive
same,Potency,[2],inactive
same,Potency,[3],inactive
same,Potency,[4],inactive
same,Potency,[5],inactive
same,Potency,[6],inactive
same,Potency,[7],inactive
same,Potency,[8],inactive
same,Potency,[9],inactive
same,Potency,[10],inactive
same,Potency,[11],inactive
same,Potency,[12],inactive
same,Potency,[14],inactive
same,Potency,[20],inactive
same,Potency,[15],inactive
same,Potency,[16],inactive
same,Potency,[17],inactive
same,Potency,[18],inactive
same,Potency,[19],inactive
O=c1cc(-c2ccccc2)oc2ccccc12,Potency,[1],inactive and 13.6 µM (active)
same,Potency,[2],4.86 µM (active) and 2.16 µM (active)
same,Potency,[3],inactive
same,Potency,[4],inactive
same,Potency,[7],inactive
same,Potency,[8],inactive
same,Potency,[9],inactive
same,Potency,[11],inactive
same,Potency,[12],inactive
same,Potency,[13],inactive
same,Potency,[14],inactive
same,Potency,[15],inactive
same,Potency,[16],inactive
same,Potency,[18],inactive
same,Potency,[19],inactive
CC(=O)N(CC(O)CO)c1c(I)c(C(=O)NCC(O)CO)c(I)c(C(=O)NCC(O)CO)c1I (stereo unspecified),Potency,[1],inactive
same,Potency,[2],inactive
same,Potency,[3],inactive
same,Potency,[5],inactive
same,Potency,[6],inactive
same,Potency,[7],inactive
same,Potency,[8],inactive
same,Potency,[9],inactive
same,Potency,[10],inactive
same,Potency,[11],inactive
same,Potency,[12],inactive
same,Potency,[13],inactive
same,Potency,[14],inactive
same,Potency,[20],inactive
same,Potency,[15],inactive
same,Potency,[16],inactive
same,Potency,[17],inactive
same,Potency,[18],inactive
same,Potency,[19],inactive
CCCCCCCC/C=C\CCCCCCCC(=O)OCCCC,"activity change, negative = cytotoxicity",[1],4.3% [at 19 µM] (inactive)
same,"activity, positive = activation",[2],8.08% [at 19 µM] (inactive)
same,activation,[3],1.04% [at 15.8 µM] (inactive)
same,activation,[4],0.0792% [at 11.8 µM] (inactive)
same,activation,[6],-0.57% [at 13.6 µM] (inactive)
same,"activity change, negative = cytotoxicity",[7],0.909% [at 13.5 µM] (inactive)
same,"activity change, negative = cytotoxicity",[8],7.39% [at 13.5 µM] (inactive)
same,"activity change, negative = cytotoxicity",[9],6.46% [at 13.5 µM] (inactive)
same,activation,[10],-0.177% [at 13.5 µM] (inactive)
same,"activity, negative = inhibition",[11],-6.13% [at 12.7 µM] (inactive)
same,"activity, negative = inhibition",[13],5.7% [at 12.6 µM] (inactive)
same,activation,[14],-0.0084% [at 15.8 µM] (inactive)
same,activation,[20],0.955% [at 19 µM] (inactive)
same,"activity change, negative = inhibition",[15],-13.9% [at 18.9 µM] (inactive)
same,"activity change, negative = inhibition",[16],-2.11% [at 19 µM] (inactive)
same,activation,[17],25.8% [at 19 µM] (inactive)
same,activation,[18],-5.29% [at 19 µM] (inactive)
CCCCCCCCCCCCCC[P+](CCCC)(CCCC)CCCC,Potency,[1],9.63 µM (active) and 24.3 µM (active)
same,Potency,[2],inactive
same,Potency,[3],inactive
same,Potency,[4],inactive
same,Potency,[7],45.5 µM (active) and 20.4 µM (active)
same,Potency,[8],45.5 µM (active) and 40.8 µM (active)
same,Potency,[9],20.3 µM (active) and 25.7 µM (active)
same,Potency,[12],21.8 µM (active) and 54.9 µM (active)
same,Potency,[13],inactive and 9.42 µM (active)
same,Potency,[14],inactive
same,Potency,[16],inactive
same,Potency,[17],inactive
same,Potency,[18],inactive
same,Potency,[19],17.1 µM (active) and 43.3 µM (active)
CC[C@H](C)[C@@H](C(=O)O)n1sc2ccccc2c1=O,Potency,[1],inactive
same,Potency,[2],54.5 µM (active)
same,Potency,[3],inactive
same,Potency,[4],inactive
same,Potency,[5],inactive
same,Potency,[6],inactive
same,Potency,[7],inactive
same,Potency,[9],inactive
same,Potency,[10],inactive
same,Potency,[11],inactive
same,Potency,[12],inactive
same,Potency,[13],inactive
same,Potency,[14],inactive
same,Potency,[20],inactive
same,Potency,[15],inactive
same,Potency,[16],inactive
same,Potency,[18],inactive
Cc1cn([C@H]2C[C@H](F)[C@@H](CO)O2)c(=O)[nH]c1=O,Potency,[1],inactive
same,Potency,[2],inactive
same,Potency,[3],inactive
same,Potency,[4],inactive
same,Potency,[5],inactive
same,Potency,[6],inactive
same,Potency,[7],inactive
same,Potency,[10],inactive
same,Potency,[12],inactive
same,Potency,[13],inactive
same,Potency,[14],inactive
same,Potency,[20],inactive
same,Potency,[15],inactive
same,Potency,[16],inactive
same,Potency,[17],inactive
same,Potency,[18],inactive
